Screening results as filed in PubChem.
In the library only some 2.5% were active in any assay of this set; here they are far more common.
AI-2 QS modul – modulators of Vibrio harveyi AI-2 quorum sensing system | Vibrio harveyi JMH597 AI-2 luminescence/OD600 ratio, 9 h; active compounds read low; strain lacks LuxN and CqsS sensors; 0 = neutral-control median | activity change, % at 7.5 µM | 300,000 tested, 0.4% active; in the data active = activity change below about -75%, passing the limit was not always enough;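 note: luminescence divided by OD600 gain over 9 h not by final OD600 alone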
ATG4B inh – blocks human ATG4B protease cleavage of LC3 substrate. AID 504462. ATG4B cleavage of LC3-PLA2, NBD-HPC fluorescence, 1 h. Q9Y4P1. inhibition, % at 8.33 µM. 340,000 tested, 0.51% active; in the data active = inhibition above about 40%
Target sequence (Q9Y4P1 whole entry, looked up): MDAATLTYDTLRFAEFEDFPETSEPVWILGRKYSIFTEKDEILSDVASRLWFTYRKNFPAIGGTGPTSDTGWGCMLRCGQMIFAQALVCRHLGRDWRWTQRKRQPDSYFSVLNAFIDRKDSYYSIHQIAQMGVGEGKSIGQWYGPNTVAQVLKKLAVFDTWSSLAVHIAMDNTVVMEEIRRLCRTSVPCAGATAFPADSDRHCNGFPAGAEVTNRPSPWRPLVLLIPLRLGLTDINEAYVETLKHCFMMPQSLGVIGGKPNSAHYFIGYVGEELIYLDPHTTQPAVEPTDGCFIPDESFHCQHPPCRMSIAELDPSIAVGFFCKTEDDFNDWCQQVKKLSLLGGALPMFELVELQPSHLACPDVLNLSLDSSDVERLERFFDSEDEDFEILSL
V-ATPase pH – yeast V-ATPase proton transport regulation by pHLuorin. AID 504577. 350,000 tested, 0.37% active. response, % at 10 µM. S. cerevisiae, pHLuorin cytosolic pH fluorescence; in the data active = response mostly above about 7.3%, no sharp cut-off; inactive = mostly below about 5.4%; note: actives read high
Mot1-301 SUMO – inhibitors of SUMOylation pathway: yeast Mot1-301 growth rescue. S. cerevisiae Mot1-301 growth rescue, ATP luminescence, 38.5C; percent above DMSO median, 100 means doubled. growth rescue, % at 18.8 µM. 320,000 tested, 1% active. AID 2716;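 active = every valid replicate shows activation above 250% relative to neutral control wells; inactive = the rest, any valid replicate at or below 250%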;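 note: OY570 slx delta 5 strain wells were the positive control but not used for scaling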
Efflux pump inh – antifungal efflux pump inhibition, Nile Red retention | S. cerevisiae Candida pump triplex | 330,000 tested, 0.44% active | inhibition, % at 10 µM;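 active = plate passing quality check with inhibition over a set limit, or well fluorescence over plate mean plus 4 SD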;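 note: Nile Red retained in pooled yeast measured as flow cytometry median fluorescence; 0% = buffer negative control and 100% = Enniatin B positive control; higher means more Nile Red kept so more efflux inhibition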
Yeast Mot1 SUMO – inhibits SUMO pathway, affecting Mot1-301 yeast growth. growth activity, percent, % at 42 µM. S. cerevisiae Mot1-301 galactose growth, ATP luminescence, 24 h; -100 = growth of slx-deleted rescue strain. 2,300 tested, under 10 active. shares compounds with Mot1-301 SUMO. AID 493004;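 active = Signal drops as the depositor expects, and the fitted half-maximal dose is no more than ten times the top valid tested dose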;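 note: more negative values mean stronger growth rescue toward the control strain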
Active calls of the source: *; . = no result given; + = active, no number.

SMILES	AI-2 QS modul	ATG4B inh	V-ATPase pH	Mot1-301 SUMO	Efflux pump inh	Yeast Mot1 SUMO
O=C(CCn1c(=O)c2cccn2c2cccnc21)N1CCN(c2cccc(Cl)c2)CC1	0	0	1	-7	0	.
COc1ccc(Nc2nc(CN3CCOCC3)nc3sc4c(c23)CCC(C)C4)cc1OC (configuration not stated)	7	.	.	-11	0	.
CC1CCCC(C)N1/N=C/c1cc(Br)cc(Br)c1O (configuration not stated)	16	1	1	476*	0	-1
O=C(Oc1ccccc1)N1CCCCC1	.	.	-4	.	.	.
CC(=O)Nc1ccc(CN2CCCC(CO)(Cc3cccc(Cl)c3)C2)cc1 (configuration not stated)	-6	-1	2	+	0	0
COc1ccc(OC)c(S(=O)(=O)CC(O)CS(=O)(=O)c2ccccc2)c1 (configuration not stated)	17	-4	8	-8	0	.
FC(F)(F)c1nnc(-c2ccccc2)nc1Oc1ccc(Cl)cc1Cl	25	-7	0	739*	0	0
COc1ccc(S(=O)(=O)Cc2ccc(C(=O)NCc3cccs3)o2)cc1	15	-5	0	462*	0	0
O=C(CN1CCCCC1)NCC(=O)Nc1ccc(F)c(F)c1F	.	-1	-1	1	0	.
Cc1nn(C)c(Cl)c1CN1CCN(CCC(C)C)C(CCO)C1 (configuration not stated)	7	1	-2	+	0	0
CCn1c(C)c(C(C)=O)c(N2CCN(c3ccc(F)cc3)CC2)nc1=S	-4	-5	0	917*	0	0
O=C(NCCCN1CCOCC1)C1CCC(=O)N1CCc1ccccc1 (configuration not stated)	36	-5	-1	408*	0	-1
O=S(=O)(NCc1ccccc1)c1ccc(S(=O)(=O)N(Cc2ccccn2)Cc2ccco2)cc1	-4	-3	3	841*	0	0
Brc1ccc(-c2ncc3ccccn23)cc1	2	-3	5	21	0	.
CCOC(=O)c1ccccc1NC(=O)COC(=O)C1CCN(S(=O)(=O)c2ccccc2C(=O)OC)CC1	19	-8	-1	6	0	.
CCn1c(/C=C/c2c(C)n(CC)c3ccccc23)nc2ccccc2c1=O	17	2	-1	-8	0	.
COc1cccc(/C=C2\SC(=O)NC2=O)c1OCc1ccc(C(=O)O)cc1	20	13	1	14	0	.
CC(C)C(=O)NNc1ccc(C(F)(F)F)cn1	-12	-5	-2	586*	0	0
COc1cccc(OC)c1C(=O)Nc1ccc2c(c1)N(S(=O)(=O)c1cccs1)CCC2	19	-12	0	490*	0	0
CC(=O)c1ccc(-c2ccc(C(=O)NCC3CCCO3)o2)cc1 (configuration not stated)	11	5	3	-1	0	.
NC(=O)COc1ccccc1/C=C1/SC(=O)N(CC(=O)N2CCc3ccccc3C2)C1=O	21	6	5	3	0	.
CCS(=O)(=O)N1CCC(C(=O)N2CCc3ccccc3C2)CC1	18	4	2	364*	0	0
CCOc1cc(C(=S)N2CCOCC2)ccc1OC(=O)c1ccc(C)cc1	-14	-2	-2	414*	0	-1
CC(C)c1nc(SCC(=O)Nc2cccc3ccccc23)n[nH]1	.	-8	-1	-5	0	.
COc1ccc(/C=N\NC(=O)c2sccc2C)cc1Cn1nc(C)cc1C	19	-7	-3	2	0	.
O=C1OC(CO)CN1Cc1ccccc1 (configuration not stated)	18	-6	3	4	0	.
COc1ccc(CCN2CC(C(=O)N(C)CC(=O)Nc3cccc(F)c3)CC2=O)cc1OC (configuration not stated)	25	6	3	451*	0	0
Fc1cccc(NC(=S)N2CCn3cccc3C2c2cccnc2)c1 (configuration not stated)	-5	-12	-3	497*	0	0
COC(=O)c1sccc1NC(=S)N1CCCCC1	18	-2	0	+	0	0
